Screening data as filed in PubChem BioAssay.
The list is not random: actives were taken first. Their share in the collection is about 5.9%.
GLP1R ag: agonists of human GLP-1 receptor | 0.007% of 380,000 active | HEK293 GLP-1R CRE-luciferase, luminescence, 4-6 h; cells express a hypersensitive GLP-1R form | Potency, µM (top dose mostly 45.6 µM), inactives show at the top dose activation, actives largely listed as activators | P43220 | AID 624172; note: % of control where 0% means no effect
GLP1R cytotox: cytotoxicity in counter-screen for GLP-1R inverse agonists; Potency, µM (top dose mostly 38.3 µM), for inactives: top-dose activity change, negative = inhibition, most hits filed as inhibitors; AID 624418; HEK293 cAMP-luciferase reporter cells, luminescence, 24 h; 0.13% of 410,000 active;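 note: loss of luciferase light is scored as toxicity; % is set by controls: 0 for no effect and ±100 for the full control effect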
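1536-well qHTS counterscreen of the MLSMR; 200 cells/uL, 12 h pre-incubation, 23 nL cpd, 24 h at 37 deg C 5% CO2, luciferase detection reagent, 12 min RT, luminescence. Inhibition = undesired.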
VP16 counter: inhibits Gal4-VP16 luciferase reporter, ROR gamma counter-screen; Drosophila S2 Gal4-VP16 UAS-luciferase, luminescence, 20 h; Potency, µM (series often up to 53.6 µM), for inactives: at the top dose activity, negative = inhibition, most hits filed as inhibitors; 3.5% of 310,000 active;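 note: Gal4-VP16 expression switched on by copper sulfate through the metallothionein promoter; % is set by controls: 0 for no effect and ±100 for the full control effect; nearly all actives have a fitted effect of over 50% in size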
RORg inh: inhibitors of mouse ROR gamma transcriptional activity; 5.4% of 310,000 active; AID 2551; Potency, µM (titrated, usually from 53.6 µM), inactives show top-dose activity change, negative = inhibition, usual class: inhibitors; Drosophila S2 Gal4-RORgamma UAS-luciferase reporter, 20 h; note: % is set by controls: 0 for no effect and ±100 for the full control effect; nearly all actives have a fitted effect of over 60% in size
Target sequence (P51450 whole entry, looked up, the tested form may be a part): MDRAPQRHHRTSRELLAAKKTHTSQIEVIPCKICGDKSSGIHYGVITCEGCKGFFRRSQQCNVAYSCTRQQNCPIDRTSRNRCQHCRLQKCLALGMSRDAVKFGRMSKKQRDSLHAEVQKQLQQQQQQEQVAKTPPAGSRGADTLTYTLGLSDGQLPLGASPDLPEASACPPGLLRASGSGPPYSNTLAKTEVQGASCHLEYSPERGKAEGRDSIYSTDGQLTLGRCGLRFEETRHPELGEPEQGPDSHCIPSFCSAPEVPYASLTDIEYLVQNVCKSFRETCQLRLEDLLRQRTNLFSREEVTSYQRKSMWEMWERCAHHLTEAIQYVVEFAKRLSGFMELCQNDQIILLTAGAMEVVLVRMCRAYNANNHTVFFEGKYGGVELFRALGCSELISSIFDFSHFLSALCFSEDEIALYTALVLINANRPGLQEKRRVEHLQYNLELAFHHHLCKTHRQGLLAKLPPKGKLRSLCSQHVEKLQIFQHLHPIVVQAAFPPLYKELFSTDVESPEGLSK
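Schneider cells (Drosophila), stable Gal4 DBD–ROR gamma + UAS-luc; 1 hr cmpd preincubation; Cu2+ induction 700 uM final; 20 hr ambient; luminescence.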
GLP-1R inv ag: acts as inverse agonist at human GLP-1 receptor; HEK293 GLP-1R CRE-luciferase, luminescence, 24 h; GLP-1R form is constitutively active; Potency, µM (series often up to 38.3 µM), without a hit: at the highest dose activity change, negative = inhibition, usual class: inhibitors; P43220; 1.6% of 410,000 active; note: % is set by controls: 0 for no effect and ±100 for the full control effect; nearly all actives have a fitted effect of over 55% in size
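Using stably transfected HEK293 (constitutively active GLP-1R, cAMP-luciferase reporter), compounds were incubated 24 hr and luciferase measured by luminescence.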
Numbers without * were called inactive; ? = inconclusive; / = not tested or not shown; [ ] = another dose, or the depositor's remark. Calls come from the whole dose curve; as a rule, active = well fitted curve in the direction sought with a large enough effect; inconclusive = small, poorly fitted or top-dose-only effect, or another doubt; inactive = no such curve, though single readings can be large; an effect the other way counts as inactive or inconclusive. Potency is the fitted concentration of half-maximal effect.

SMILES	GLP1R ag	GLP1R cytotox	VP16 counter	RORg inh	GLP-1R inv ag
CCN(CC)CCNC(=O)c1ccc(NC(=O)c2cccc(S(=O)(=O)N3c4ccccc4CC3C)c2)cc1 (stereo unspecified)	24%	?	1%	0%	5.6µM*
COC(=O)C1=C(C(=O)OC)[C@@H]2N(Cc3ccccc3)c3ccccc3[C@@]23C[C@@H](C(=O)OC)N(C(=O)c2cccs2)C3=N1	-3%	-22%	18µM*	?	?
Cc1cc(C(=O)N/N=C/c2ccc([N+](=O)[O-])o2)c(C)o1	-1%	-6%	?	-41%	8%
CCC(CO)[n+]1c(C)cc(/C=C2\Sc3ccccc3N2Cc2ccccc2)cc1C (stereo unspecified)	-10%	12%	7.1µM*	?	?
COc1cc2c3nnc(-c4ccc(F)cc4)c-3cn(Cc3cccc(C)c3)c2cc1OC	8%	27%	10µM*	?	0%
C/C(=N\Nc1nc2ccccc2[nH]1)c1ccc(Cl)s1	1%	?	2.8µM*	2.2µM*	?
CCOC(=O)C1CCN(C(=S)Nc2cccc(C)c2)CC1	-2%	-18%	?	-41%	?
CN(C)C(=O)c1ccc(-c2nccc(NCc3cccnc3)n2)cc1	/	/	-3%	1%	/
Cc1cc(C(=O)NCCC(c2ccccc2)c2ccccc2)c(C)o1	0%	-1%	12%	-29%	8.9µM*
Cc1ccc(N2C(=O)C(CC(=O)Nc3cccc(F)c3)N(CCc3ccccc3F)C2=O)cc1 (stereo unspecified)	-4%	-28%	/	/	?
C(=C\c1nc(N2CCCC2)c2ccccc2n1)/c1ccccc1	1%	?	-7%	44%	?
O=C(CSCc1ccco1)Nc1cc(C(F)(F)F)ccc1N1CCOCC1	8%	3%	-1%	-9%[10 µM]	0%
CCOc1ccc(-n2cc(-c3ccccc3)c3c(=S)nc[nH]c32)cc1	9%	-9%	1.1µM*	1µM*	?
CCN(CC(O)COCc1ccc(Cl)cc1)C1CCCCC1 (stereo unspecified)	0%	19%	-5%	7%	-40%
Cc1ccc(NC(=S)N(C)C(c2ccccc2)c2ccccc2)cc1C	8%	-1%	10µM*	3.5µM*	?
O=C(CN1c2ccccc2Sc2ccccc21)N/N=C/c1ccc(Cl)cc1Cl	1%	2%	-2%	4%	-12%
COc1ccc(C(=O)CC(=O)C(=O)Nc2cc(Cl)c(OC)cc2OC)cc1	1%	2%	-6%	?	18%
Cc1ccc(S(=O)(=O)/N=C(/NC(=S)Nc2cccc(C)c2)c2ccccc2)cc1	3%	-7%	13µM*	?	-22%
CC(C1CC2CCC1C2)N1CC(O)=C(c2nc3ccccc3[nH]2)C1=N (stereo unspecified)	10%	-12%	?	8.9µM*	?
CC(C)(C)Cn1nc(-c2ccc(Cl)cc2)c2c(N)ncnc21	/	/	1%	6%	/
CC(O)CCCCCCC/C=C/C=C/C(N)=O (stereo unspecified)	/	/	-5%[10 µM]	0%[10 µM]	/
CCCNC(=S)NNC(=O)c1cc(C2CC2)nc2ccccc12	-3%	1%	10µM*	11µM*	7%
Cc1ccc(NC2=C(Cl)C(=O)OC2OC(=O)c2ccco2)cc1 (stereo unspecified)	-5%	-8%	-19%	11µM*	-3%
Cc1sc2ncnc(N3CCC(C(=O)N(C)CC(=O)Nc4cccc(F)c4)CC3)c2c1C	-5%	-15%	/	/	?
c1ccc2sc(N3CCCCC3)nc2c1	14%	-6%	/	/	11%
SMILES	GLP1R ag	GLP1R cytotox	VP16 counter	RORg inh	GLP-1R inv ag
CC(NC(=O)CCC(=O)NC(C)C1COc2ccccc2O1)C1COc2ccccc2O1 (stereo unspecified)	6%	-14%	-22%	28%	8.9µM*
C/C=C\C1=CCCC1Nc1ncnc2ccc(-c3c(C)noc3C)cc12 (stereo unspecified)	/	/	?	11µM*	/
OC(CNC1CCCc2ccccc21)COc1ccc2ccccc2c1 (stereo unspecified)	9%	-9%	2%	-1%	?
Cn1cccc1C(=O)N1CCC2(CC1)CCN(C(c1ccccc1)c1ccccc1)CC2	/	/	0%	-13%	/
Cc1ccc(CN2C(=O)CSC2c2ccccc2F)cc1 (stereo unspecified)	11%	18%	7%	-1%	10µM*
O=C(/C=C/c1ccco1)NC(=S)Nc1ccccc1N1CCCC1	-5%	?	?	?	?
Nc1nc(Sc2ccc([N+](=O)[O-])c3nonc23)c2[nH]cnc2n1	7%	8.9µM*	/	/	?
CCOc1ccccc1CN1CCN(Cc2ccc(C)o2)CC1CCO (stereo unspecified)	9%	4%	-2%	-2%	-11%
CCOC(=O)c1cc2c(nc1N)CC(C)(C)OC2	16%	-5%	23%	?	37%
CCOC(=O)[C@@](C)(N)Cc1ccc(O)c(O)c1	0%	/	/	/	/
COc1ccc(-c2ccc(/C=N/NC(=O)c3cccnc3)o2)c([N+](=O)[O-])c1	0%	3%	?	20µM*	-3%
CN(C)C(=O)c1ccc(-c2ccc3ncnc(NCCN4CCOCC4)c3c2)cc1	/	/	5%	4%	/
CC1CCc2c(sc3nc(-c4cc5ccccc5oc4=O)nc(Cl)c23)C1 (stereo unspecified)	0%	0%	/	/	2%
CCOC(=O)C1=NN(C(=O)c2ccc(C)cc2)C(O)(c2ccc(Cl)cc2)C1 (stereo unspecified)	-11%	4%	?	?	-3%
CCOC(=O)C1CCN(C(=S)Nc2ccc(Cl)cc2C)CC1	4%	1%	?	14µM*	?
CCOc1ccccc1C(O)C1=CC(=O)c2ccccc2C1=O (stereo unspecified)	-15%	7%	/	/	-3%
Fc1ccc(-c2n[nH]c(=S)n2CC2CCCO2)cc1 (stereo unspecified)	6%	-34%	?	11µM*	6%
O=C(Nc1cc(S(=O)(=O)Nc2ccc(Cl)cc2)ccc1O)c1ccc(S(=O)(=O)N2CCCCCC2)cc1	9%	-8%	?	?	?
Cc1ccc(C(=O)CSC2=NC(N)=C(C#N)C3(CCCCC3)C2C(N)=O)cc1 (stereo unspecified)	-7%	-24%	?	9%	-5%
c1ccc(CCNc2nc(-c3ccccc3)cs2)cc1	12%	/	/	/	/
Cc1nn(-c2nnc(C)c(=O)[nH]2)c(C)c1SCC(=O)Nc1ccc(C(C)C)cc1	-20%	-10%	19%	1.1µM*	-3%
CC(OCC(O)CN(C)Cc1nc2ccccc2c(=O)[nH]1)c1ccc(Cl)cc1 (stereo unspecified)	23%	-27%	-12%	?	10µM*
